The record followed here is PubChem BioAssay AID1845224 (National Center for Advancing Translational Sciences (NCATS), 2023).

Inconclusive results are not listed. Where a call stands in place of a potency, no number is given. The source made the active and inactive calls. Calls follow the shape of the dose curve; as a rule, active = well fitted curve in the direction sought with a large enough effect; inconclusive = small, poorly fitted or top-dose-only effect, or another doubt; inactive = no such curve, though single readings can be large or run the other way.
Potency is read from the fitted curve at half-maximal effect.

This assay concerns NanoLuc luciferase (engineered Oplophorus gracilirostris luciferase). As to the kind of experiment: Confirmatory Nanoluciferase (NLuc) qHTS assay for identification of artifact compounds. Conditions: secreted NLuc in S16 cell medium, luminescence, 5 min; series mostly up to 39 µM. The essentials:
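Compounds were preincubated 15 min at room temperature with diluted secreted NanoLuc from S16 cell medium, then read by luminescence 5 min after Nano-Glo substrate. Percent inhibition versus DMSO and no-enzyme controls fitted by 4-parameter Hill curve.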
As to `COc1ccccc1-c1nc2cc(NC(=O)c3ccccc3Cl)ccc2o1`, the Potency result was “inactive”.
The result for `Cc1cc(C)cc(-n2c(SCC(=O)N3CCCCCC3)nc3c([nH]c4ccccc43)c2=O)c1` reads “inactive”.
`OCC(O)C(O)C(OC1OC(CO)C(O)C(O)C1O)C(O)CO` (stereo not drawn): the Potency entry was “inactive”.
On to `COc1cccc(CNS(=O)(=O)c2cnc(N)nc2)c1`, for which the Potency entry was “inactive”.
With `Cc1ccc(C(=O)Nc2nc(-c3ccccc3)ns2)cc1`, the Potency entry was “inactive”.
As for `COc1ccc(OCc2nnc(-c3ccccc3)o2)cc1`, the Potency result is “inactive”.
For the compound `COc1ccc(C2=Nn3c(nnc3-c3cccc(OC)c3)SC2)cc1`, the Potency entry is “inactive”.
`COc1ccc(CNC(=O)CCc2c(C)nc3c4cccnc4nn3c2C)cc1`: the Potency entry was “inactive”.
As for `CC(=O)N1CCC(N(Cc2ccco2)C(=O)Nc2ccc(C)c(Cl)c2)CC1`, the Potency result was “inactive”.
As to `Cc1ccc(-c2nnc(Nc3cccc(Br)c3)c3ccccc23)cc1S(=O)(=O)N1CCCCC1`, the Potency entry was “inactive”.
Regarding `Cc1ccc(NC(=O)Nc2nnc(SCC(=O)N3CCCCC3)s2)cc1`, the Potency entry was “inactive”.
With `Cc1ccc(NC(=O)c2nc(-c3ccncc3)no2)c(Cl)c1`, the Potency entry was “inactive”.
For `O=C(Nc1cc(-c2ccc(F)c(F)c2)no1)c1ccccc1F` the value was “inactive”; for `O=C(OCC#CCSc1nnc(-c2ccc3ccccc3c2)o1)c1ccsc1`, “inactive”.
The result for `Cc1oc(-c2cccc(Br)c2)nc1CSc1nc2ncccc2[nH]1` reads 8.64 µM (active).
With `O=C(COc1ccc(Cl)cc1)Nc1ccc2nc(SCC(=O)N3CCCC3)sc2c1`, the Potency entry is “inactive”.
As to `CCOC(=O)c1c(S(=O)(=O)N2CCCC(C(=O)NCc3ccc(F)cc3)C2)c(C)n(CC)c1C` (stereo not drawn), the Potency entry was “inactive”.
For `CCCC[C@H]1C2=C3[C@@H](CC(C(=O)OC)=C[C@@H](C(=O)OC)[C@H]3C(C)(C)C2=O)n2c(=O)n(-c3ccccc3)c(=O)n21`, the Potency entry was “inactive”.
